Experimental data: PubChem BioAssay
Values joined by “and” are separate entries in the source; they are usually repeats but may differ in a detail not shown here. Identical values can stand only once. Where a structure was tested more than once in an assay, its records may differ in their call. Active and inactive are the calls of the source. Unless noted, how the calls were made is not given here.

How the values were obtained:
[1] = resazurin metabolic signal in HepG2 cells – cell-based, resazurin fluorescence, 24 h, PK04 Diversity Set, profiling panel (AID 1172); settings: HepG2 viability, higher = more signal; further: test concentration not given here
[2] = budding yeast growth changes without added modifier – OD600, strain BY4716, 24 h, basal condition, primary screen (AID 1173); settings: S. cerevisiae BY4716 growth, OD600, 24 h; higher = more signal, called active from +8 up or from −8 down
[3] = viability profiling in MM1S myeloma cells – cell-based, resazurin fluorescence, basal, 24 h, PK04 Diversity Set, profiling panel (AID 1174); settings: higher = more signal, called active from +8 up or from −8 down;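 further: MM1S multiple myeloma cell line; test concentration not given here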
[4] = biological target: Dihydroorotate dehydrogenase (quinone), mitochondrial (Plasmodium falciparum (isolate 3D7)) (UniProt Q08210); test: inhibition of P. falciparum DHODH – biochemical, C-terminal His tag, absorbance 600 nm, primary screen (AID 1175); settings: PfDHODH enzyme, DCIP absorbance 600 nm; higher = more signal, called active from +8 up or from −8 down;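 further: recombinant parasite enzyme with a five histidine tag at its C terminus; test concentration not given here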
[5] = inhibition of PAO1 biofilm formation – strain PAO1, LB-PBS medium, absorbance 600 nm, primary screen (AID 1176); further: test concentration not given here; settings: P. aeruginosa PAO1 growth/biofilm, A600, 12 h; higher = more signal
[6] = growth modulation of vineyard yeast isolate – strain RM11-1a, OD600, basal, 24 h, primary screen (AID 1177);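 further: cultures grown under basal conditions with no added stressor; test concentration not given here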; settings: S. cerevisiae RM11-1a growth, OD600, 24 h; higher = more signal, called active from +8 up or from −8 down
[7] = growth of efflux-deficient E. coli DRC39 – strain DRC39, OD650, 24 h, E. coli filamentation inducers, primary screen (AID 1178);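 further: growth measured as culture turbidity by optical density at 650 nm; test concentration not given here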; settings: E. coli DRC39 acrAB, higher = more signal, called active from +8 up or from −8 down
[8] = growth of efflux-deficient E. coli DRC39 – strain DRC39, OD650, 48 h, E. coli filamentation inducers, primary screen (AID 1179);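 further: screen aims at cell division blockers that make cells filament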; settings: E. coli DRC39 delta-acrAB growth, higher = more signal, called active from +8 up or from −8 down
[9] = viability profiling in RPMI8226 myeloma cells – cell-based, resazurin fluorescence, basal, 24 h, PK04 Diversity Set, profiling panel (AID 1180); settings: higher = more signal;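 further: RPMI8826 multiple myeloma cell line at 5000 cells per well; test concentration not given here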
[10] = biological target: E3 ubiquitin-protein ligase XIAP (Homo sapiens) (UniProt P98170); test: small molecules binding XIAP protein – biophysical, small-molecule microarray, fluorescence 635 nm, primary screen (AID 1181); settings: higher = more signal;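 further: score merges 667 nm emission and signal to noise over triplicate slides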
Sequence of E3 ubiquitin-protein ligase XIAP (Homo sapiens) (P98170 whole entry, looked up): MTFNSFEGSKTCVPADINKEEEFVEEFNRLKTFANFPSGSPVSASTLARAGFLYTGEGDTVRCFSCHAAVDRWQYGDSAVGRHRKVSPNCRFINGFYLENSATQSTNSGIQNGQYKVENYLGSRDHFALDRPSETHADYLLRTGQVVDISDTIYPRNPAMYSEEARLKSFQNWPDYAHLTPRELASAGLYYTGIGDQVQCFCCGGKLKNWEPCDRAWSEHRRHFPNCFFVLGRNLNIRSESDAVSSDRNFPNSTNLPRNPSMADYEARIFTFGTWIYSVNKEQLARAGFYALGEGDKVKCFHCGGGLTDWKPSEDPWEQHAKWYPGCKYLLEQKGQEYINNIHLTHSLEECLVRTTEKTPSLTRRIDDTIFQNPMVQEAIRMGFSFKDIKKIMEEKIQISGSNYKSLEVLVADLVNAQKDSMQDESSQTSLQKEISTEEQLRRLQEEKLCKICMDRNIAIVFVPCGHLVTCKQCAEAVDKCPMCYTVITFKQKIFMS

Sequence of Dihydroorotate dehydrogenase (quinone), mitochondrial (Plasmodium falciparum (isolate 3D7)) (Q08210 whole entry, looked up): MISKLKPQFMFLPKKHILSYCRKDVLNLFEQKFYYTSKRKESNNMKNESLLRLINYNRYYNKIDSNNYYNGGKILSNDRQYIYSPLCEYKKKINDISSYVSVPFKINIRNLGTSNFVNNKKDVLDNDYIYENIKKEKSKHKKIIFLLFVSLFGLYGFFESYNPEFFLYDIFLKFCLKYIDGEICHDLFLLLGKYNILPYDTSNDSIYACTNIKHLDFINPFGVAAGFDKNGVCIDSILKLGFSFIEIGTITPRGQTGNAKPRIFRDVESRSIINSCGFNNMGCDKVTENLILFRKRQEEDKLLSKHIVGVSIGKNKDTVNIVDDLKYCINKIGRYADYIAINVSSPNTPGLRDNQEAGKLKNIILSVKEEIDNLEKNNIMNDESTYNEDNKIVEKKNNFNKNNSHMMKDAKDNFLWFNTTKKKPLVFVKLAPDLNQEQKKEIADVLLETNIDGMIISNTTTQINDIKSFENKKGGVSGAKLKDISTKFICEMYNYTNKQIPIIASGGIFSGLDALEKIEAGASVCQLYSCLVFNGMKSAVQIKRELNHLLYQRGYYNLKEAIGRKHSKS

SMILES	z-score [1]	z-score [2]	z-score [3]	composite z-score [4]	z-score [5]	z-score [6]	z-score [7]	z-score [8]	z-score [9]	composite z-score [10]
C=CCN(C(=O)C1N(c2c(Cl)cccc2CO)C(=O)C2C(C(=O)O)C3C=CC21O3)C(C)(C)C (stereo not given)	0.0972 and 0.393	0.134 (inactive) and -0.493 (inactive)	-0.0453 (inactive) and 1.02 (inactive)	-0.395 (inactive) and -0.725 (inactive)	-0.497 (inactive) and 0.053 (inactive)	0.42 (inactive) and -1.92 (inactive)	0.0114 (inactive) and 1.34 (inactive)	-0.228 (inactive) and 1.65 (inactive)	-0.338 and 0.957	-0.217 and -0.113
COC(=O)C1=C(C)N(Cc2ccccc2)C2=C(C(C)=O)[C@H](c3ccccc3)[C@@](O)(C(=O)OC)C(=O)N2[C@@H]1c1ccccc1	1.38 and 0.559	-2.41 (inactive) and -3.21 (inactive)	1.07 (inactive) and 0.983 (inactive)	0.523 (inactive) and -1.82 (inactive)	1.08 (inactive)	-0.107 (inactive) and -3.5 (inactive)	1.32 (inactive) and 0.552 (inactive)	0.972 (inactive) and -1.35 (inactive)	1.27 and 0.0662	0.0177 and -0.244
COC(=O)CC=C[C@@H](C)[C@@H](CO)NS(=O)(=O)c1ccc(C)cc1	0.553 and -0.369	0.909 (inactive) and -1.39 (inactive)	0.0323 (inactive) and -0.548 (inactive)	0.581 (inactive) and -0.0189 (inactive)	0.013 (inactive) and 0.204 (inactive)	-0.214 (inactive) and -0.162 (inactive)	-0.0056 (inactive) and 0.413 (inactive)	-0.214 (inactive) and 0.297 (inactive)	0.519 and -0.314	-0.275 and 0.0656
CC(CO)N1C(=O)[C@@H]2C3C(=O)OCCC=C[C@H]3OC23C=CCN(CCN2CCOCC2)C(=O)[C@@H]13 (stereo not given in full)	-0.437 and 0.303	0.401 (inactive) and 0.191 (inactive)	-1.45 (inactive) and -0.517 (inactive)	-1.07 (inactive) and -2.08 (inactive)	0.0405 (inactive) and 0.0809 (inactive)	0.819 (inactive) and -0.631 (inactive)	-0.831 (inactive) and -0.259 (inactive)	-0.839 (inactive) and -0.358 (inactive)	-1.03 and -0.76	0.16 and 0.219
CO[C@@H]1COC(=O)CC=C[C@H](C)[C@@H](NS(=O)(=O)c2ccc(C)cc2)COC(=O)CC=C[C@@H]1C	0.157 and 1.73	-0.627 (inactive) and -0.634 (inactive)	0.445 (inactive) and 0.542 (inactive)	-0.198 (inactive) and -0.555 (inactive)	-0.531 (inactive) and -0.479 (inactive)	0.344 (inactive) and 0.104 (inactive)	0.643 (inactive) and 0.426 (inactive)	0.292 (inactive) and 0.187 (inactive)	-0.325 and 0.774	-0.209 and -0.304
CCOC(=O)[C@@H]1CC2O[C@]23C[C@@H]1C(=O)N1CCC[C@@H]1[C@H]3O[Si](C)(C)C(C)(C)C (stereo not given in full)	-0.464 and -0.0421	-0.648 (inactive) and -2.06 (inactive)	-0.645 (inactive) and -0.942 (inactive)	-0.0009 (inactive) and -0.513 (inactive)	0.167 (inactive) and 0.0117 (inactive)	-0.159 (inactive) and -0.702 (inactive)	0.215 (inactive) and -0.512 (inactive)	-0.215 (inactive) and -0.122 (inactive)	-0.586 and -0.593	0.0618 and -0.142
C=CCN(CCCCC)C(=O)C1N(CCOCCO)C(=O)C2C(C(=O)O)C3C=CC21O3 (stereo not given)	-0.541 and -0.785	0.709 (inactive) and 1.12 (inactive)	-0.885 (inactive) and -1.41 (inactive)	1.39 (inactive) and -0.109 (inactive)	-0.553 (inactive) and -0.469 (inactive)	0.892 (inactive) and 0.451 (inactive)	-0.649 (inactive) and -0.537 (inactive)	-0.496 (inactive) and -0.506 (inactive)	-0.724 and -0.899	-0.113 and -0.124
CCOC(=O)[C@@H]1CC=C2CC1C(=O)N1CCC[C@@H]1[C@H]2O[Si](C)(C)C(C)(C)C (stereo not given in full)	-0.464 and 1.65	0.0163 (inactive) and -8.53 (active)	-0.226 (inactive) and 1.07 (inactive)	-0.259 (inactive) and -0.198 (inactive)	-0.0825 (inactive) and -0.377 (inactive)	-1.35 (inactive) and 0.069 (inactive)	0.03 (inactive) and 0.867 (inactive)	0.262 (inactive) and -0.586 (inactive)	-0.516 and 0.845	-0.343 and -0.171
CCOC(=O)C[C@H]1[C@H](OC(=O)c2ccccc2-c2ccccc2)[C@@H](NC(=O)Cc2ccc(OC)cc2)c2cc(OCCCO)ccc2N1C(=O)c1ccc2ccccc2n1	0.528 and 0.85	-1.31 (inactive) and -0.5 (inactive)	1.19 (inactive) and 0.644 (inactive)	0.34 (inactive) and 0.282 (inactive)	0.456 (inactive)	-0.484 (inactive) and -0.0944 (inactive)	2.5 (inactive) and 0.544 (inactive)	1.25 (inactive) and 0.422 (inactive)	-0.0946 and 0.108	-0.289 and 0.299
C=CCN(CCCC)C(=O)C1N(CCOCCO)C(=O)C2C(C(=O)O)C3C=CC21O3 (stereo not given)	-0.171 and -0.143	0.492 (inactive) and 1.27 (inactive)	-0.451 (inactive) and -0.748 (inactive)	0.457 (inactive) and 0.856 (inactive)	0.413 (inactive) and 0.261 (inactive)	-0.119 (inactive) and 0.178 (inactive)	0.127 (inactive) and -0.229 (inactive)	-0.11 (inactive) and -0.406 (inactive)	-0.472 and -0.68	0.0258 and -0.304
CCOC(=O)c1ccc(NC(=O)O[C@H]2[C@H](OC(=O)Nc3ccccc3)[C@H](OC(=O)Nc3ccccc3)[C@@H](OC)O[C@@H]2CO)cc1	-1.03 and -1.82	0.645 (inactive) and -0.301 (inactive)	-1.75 (inactive) and -3.01 (inactive)	-0.299 (inactive) and -0.597 (inactive)	2.37 (inactive) and 1.74 (inactive)	2.14 (inactive) and 0.971 (inactive)	-0.468 (inactive) and 0.363 (inactive)	0.496 (inactive) and -0.189 (inactive)	-1.53 and -2.7	0.23 and 0.108
COC(=O)C1=C(C)N(Cc2ccccc2)[C@]23O[C@](C(=O)OC)(C(=O)N2[C@@H]1c1ccccc1)[C@@H](c1ccccc1)[C@@H]3C(=O)c1ccccc1	1.07 and 0.475	-1.84 (inactive) and -0.926 (inactive)	0.876 (inactive) and 0.459 (inactive)	0.78 (inactive) and 0.324 (inactive)	-0.0933 (inactive)	-1.37 (inactive) and -0.224 (inactive)	-0.603 (inactive) and 0.788 (inactive)	-0.263 (inactive) and 0.547 (inactive)	0.56 and 0.48	-0.209 and 0.0264
C=CCN(C(=O)C1N(C(C)(C)CO)C(=O)C2C(C(=O)O)C3C=CC21O3)C(C)(C)C (stereo not given)	-0.724 and -0.381	1 (inactive) and 0.053 (inactive)	-0.638 (inactive) and 0.113 (inactive)	1.3 (inactive) and -0.307 (inactive)	-0.456 (inactive) and 0.109 (inactive)	1.16 (inactive) and 1.25 (inactive)	-0.706 (inactive) and 0.32 (inactive)	-0.687 (inactive) and 0.356 (inactive)	-0.319 and -0.0012	-0.326 and -0.212
COC(=O)[C@H](C)NC(=O)CCC1CC(OC(=O)NCCc2ccc(F)cc2)CC2(CCCC(COC(=O)NCCCN3CCCC3=O)O2)O1 (stereo not given in full)	-0.704	-0.343 (inactive)	0.951 (inactive)	0.322 (inactive)	-0.977 (inactive)	0.492 (inactive)	-0.441 (inactive)	-0.367 (inactive)	0.315	-0.283
C=CCN(C(=O)C(c1cccs1)N(C(=O)/C=C\C(=O)O)c1ccc(CCO)cc1)C(C)(C)C (stereo not given)	-0.388 and -0.35	-2.06 (inactive) and -0.483 (inactive)	0.448 (inactive) and 0.224 (inactive)	-2.45 (inactive) and -0.818 (inactive)	0.289 (inactive) and -0.332 (inactive)	-0.0345 (inactive) and -0.122 (inactive)	0.592 (inactive) and -0.113 (inactive)	0.864 (inactive) and 0.356 (inactive)	0.0456 and 0.0755	-0.232 and -0.145
C=CCN(C(=O)C(c1cccs1)N(CCOCCO)C(=O)/C=C\C(=O)O)C(C)(C)C (stereo not given)	-0.403 and -0.304	-0.655 (inactive) and -0.25 (inactive)	-0.102 (inactive) and 0.0032 (inactive)	-2.84 (inactive) and -0.333 (inactive)	-0.497 (inactive)	0.432 (inactive) and 0.467 (inactive)	1.15 (inactive) and 1.46 (inactive)	1.61 (inactive) and 1.68 (inactive)	-0.0043 and -0.146	0.0428 and 0.704
CO[C@@H]1COC(=O)CC=C[C@H](C)COC(=O)[C@H](C)NC(=O)CC=C[C@H]1C	0.496	0.699 (inactive)	0.859 (inactive)	1.09 (inactive)	-0.531 (inactive)	1.25 (inactive)	0.365 (inactive)	-0.896 (inactive)	0.74	-0.0936
